Usually AC50 stands for the concentration at which the activity in the assay is half-maximal.

The source made the active and inactive calls. Rule for the calls: active = hit-call score of the fitted dose curve at least 0.9, where 1 is the maximum; inactive = score below 0.9.

human Muscarinic Acetylcholine Receptor M4 Antagonism, conducted at France lab site, CHRM4 (gene 1132), sequence (P08173 whole entry, looked up): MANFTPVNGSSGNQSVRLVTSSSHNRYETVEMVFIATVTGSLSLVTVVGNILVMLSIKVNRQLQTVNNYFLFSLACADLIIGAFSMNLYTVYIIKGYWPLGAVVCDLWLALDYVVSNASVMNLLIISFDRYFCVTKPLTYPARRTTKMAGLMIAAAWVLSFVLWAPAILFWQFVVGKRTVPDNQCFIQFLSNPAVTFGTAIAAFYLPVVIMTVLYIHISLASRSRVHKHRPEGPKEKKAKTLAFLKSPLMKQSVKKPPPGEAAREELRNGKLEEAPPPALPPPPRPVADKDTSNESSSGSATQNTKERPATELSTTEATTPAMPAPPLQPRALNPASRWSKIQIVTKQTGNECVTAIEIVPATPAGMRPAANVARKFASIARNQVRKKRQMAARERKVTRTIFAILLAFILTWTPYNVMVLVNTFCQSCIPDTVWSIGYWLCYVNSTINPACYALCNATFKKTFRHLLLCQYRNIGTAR

The experiment has as its target human Muscarinic Acetylcholine Receptor M4 Antagonism, conducted at France lab site, CHRM4 (gene 1132) (UniProt P08173). The experiment can be described thus: ERF_FR_GPCR_hCHRM4: Eurofins (ERF) G Protein-Coupled Receptor (GPCR) Radioligand Binding LeadHunter Assay for human Muscarinic Acetylcholine Receptor M4 Antagonism, conducted at France lab site. Here is the method: ERF_FR_GPCR_hCHRM4 is a biochemical, single-readout assay that uses extracted gene-proteins in a cell-free assay. Measurements were taken 1 hour after chemical dosing in a 96-well plate. See M4 Human Acetylcholine (Muscarinic) GPCR Binding (Antagonist Radioligand) Assay, Cerep.ERF_FR_GPCR_hCHRM4 is an assay component calculated from the ERF_FR_GPCR_hCHRM4 assay. It is designed to measure radioligand binding using a type of binding reporter as detected by scintillation counting with radiometry technology.Data from the assay component ERF_FR_GPCR_hCHRM4 was analyzed at the assay endpoint, ERF_FR_GPCR_hCHRM4, in the positive analysis fitting direction relative to DMSO as the negative control and baseline of activity. Using a type of binding reporter, loss-of-signal activity can be used to understand changes in binding as they relate to gene CHRM4. To generalize the intended target to other relatable targets, this assay endpoint is annotated to the gpcr intended target family, where the subfamily is acetylcholine (Muscarinic).
Human cells are incubated for 60 minutes at room temprature with [3H]4-DAMP ligand (0.2 nM) and 4-Damp methiodide as control inhibitor.Test Sample Requirements: Minimum for 1) Screen: 60 ul of 10 mM stock -OR- 1 mg (pre-weighed) for 10 uM final testing. 2) Dose Response: 90 ul of 10 mM stock -OR- 1 mg (pre-weighed) for a top concentration at 10 uM.
Take `O=C(/C=C/c1ccc(O)cc1)CC(=O)/C=C/c1ccc(O)cc1`: the AC50 is 9.09 µM (active).

The values above are taken from PubChem BioAssay AID2284155 (EPA ToxCast).
